For test [1], the target named is human Vitamin D Receptor (VDR), VDR (gene 7421) (UniProt P11473). The test can be described thus: ATG_VDR_TRANS: Attagene TRANS-FACTORIAL HepG2 Assay for human Vitamin D Receptor (VDR) (AID 2283022; active = hit-call score of the fitted dose curve at least 0.9, where 1 is the maximum). Put shortly: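 RT-PCR/capillary electrophoresis read-out of reporter mRNA induction in transiently transfected HepG2; 24 h dosing; chimeric NR-Gal4 (TRANS format); gain-of-signal fit against DMSO baseline.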

Test [2] in a line: BSK_3C_SRB: Viability Assessment in the BioMAP Diversity Plus: 3C Assay (AID 2283023).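 Also: fitted both ways against DMSO so a hit may be signal rise or drop.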 The note with it: primary human endothelial cells (HUVEC). Put shortly:
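HUVEC, 24 h post-dose; 10% TCA fix, 0.1% SRB stain, A560 nm. Bidirectional curve fit vs DMSO negative control.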

Read-out in test [3]: Matrix Metallopeptidase 1 (MMP1), MMP1 (gene 4312)
The test can be described thus: BSK_BE3C_MMP1: BioMAP Diversity Plus: BE3C Assay for Matrix Metallopeptidase 1 (MMP1) Biomarker Activity (AID 2283024). The note with it: primary human bronchial epithelial cells; actives raise or lower the signal. Put shortly:
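ELISA measurement of MMP-1 after 24 h compound exposure of primary human bronchial epithelial cells. Changes in either direction fitted relative to DMSO; parallel SRB staining checked overt cytotoxicity.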

The nature of test [4]: BSK_3C_Vis: BioMAP Diversity Plus: 3C Assay for Morphology Visualization (AID 2283025).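 Also: fitted both ways so gain or loss versus DMSO counts.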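 As to AC50: light microscopy image of cell morphology used as background control.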 The conditions noted are these: primary human endothelial cells (HUVEC). Put shortly:
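Light-microscopy visualization of HUVEC cultures at 24 h post-treatment, with DMSO as baseline for bidirectional fitting.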

Read-out in test [5]: Pselectin, SELP (gene 6403)
The test can be described thus: BSK_4H_Pselectin: BioMAP Diversity Plus: 4H Assay for Pselectin Biomarker Activity (AID 2283026). The note with it: primary human endothelial cells (HUVEC); actives raise or lower the signal. Put shortly: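 ELISA of surface P-selectin on HUVEC, 24 h after dosing, with parallel SRB staining (0.1% after 10% TCA fixation, 560 nm) for overt cytotoxicity. Activity fitted in both directions relative to DMSO.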

The nature of test [6]: BSK_4H_SRB: Viability Assessment in the BioMAP Diversity Plus: 4H Assay (AID 2283027).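 Also: cells exposed to compound for 24 h before staining.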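 As to AC50: curves fitted both ways versus DMSO so AC50 may be loss or gain.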 The note with it: primary human endothelial cells (HUVEC). Put shortly: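 HUVEC, 24 h post-dose; 10% TCA fix, 0.1% SRB stain, A560 nm. Total protein = overt cytotoxicity, parallel to biomarker read. Bidirectional fit vs DMSO baseline.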
Test [7] is described as follows: BSK_BE3C_SRB: Viability Assessment in the BioMAP Diversity Plus: BE3C Assay (AID 2283028). The note with it: primary human bronchial epithelial cells. Put shortly: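 Primary human bronchial epithelium; chemical dosing, 24 h; 10% TCA fix, 0.1% SRB stain, A560; bidirectional fit vs DMSO baseline.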
Read-out in test [8]: Thrombomodulin, THBD (gene 7056)
Kind of test: BSK_3C_Thrombomodulin: BioMAP Diversity Plus: 3C Assay for Thrombomodulin Biomarker Activity (AID 2283029). The note with it: primary human endothelial cells (HUVEC); actives raise or lower the signal. Put shortly:
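ELISA measurement of thrombomodulin on HUVEC surface 24 h after chemical dosing; activity fitted in both directions relative to DMSO vehicle.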

Read-out in test [9]: Urokinase-type plasminogen activator receptor (uPAR), PLAUR (gene 5329)
Kind of test: BSK_4H_uPAR: BioMAP Diversity Plus: 4H Assay for Urokinase-type plasminogen activator receptor (uPAR) Biomarker Activity (AID 2283030). The note with it: primary human endothelial cells (HUVEC); actives raise or lower the signal. Put shortly:
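HUVEC, 24 h post-dose; uPAR by ELISA; bidirectional fit vs DMSO baseline.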

Read-out in test [10]: Vascular endothelial growth factor receptor 2 (Homo sapiens) (UniProt P35968)
Kind of test: BSK_4H_VEGFRII: BioMAP Diversity Plus: 4H Assay for Vascular endothelial growth factor receptor 2 (VEGFR2) Biomarker Activity (AID 2283031).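 As to AC50: cell-surface VEGFR2 protein level quantified by ELISA.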 The conditions noted are these: primary human endothelial cells (HUVEC); actives raise or lower the signal. Put shortly:
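HUVEC (human primary), 4H system; 24 h post-dose; VEGFRII by ELISA; bidirectional curve fit vs DMSO baseline; gain or loss of signal scored.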

Read-out in test [11]: Human Leukocyte Antigen - DR isotype (HLADR), HLA-DRA (gene 3122)
The test can be described thus: BSK_BE3C_HLADR: BioMAP Diversity Plus: BE3C Assay for Human Leukocyte Antigen - DR isotype (HLADR) Biomarker Activity (AID 2283032). The note with it: primary human bronchial epithelial cells; actives raise or lower the signal. Put shortly:
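Cell-surface HLA-DR ELISA readout at 24 h after dosing in the BE3C primary human lung bronchial epithelial system; gain or loss of signal against DMSO, with parallel sulforhodamine B staining of total protein for overt cytotoxicity.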

Read-out in test [12]: Vascular cell adhesion molecule 1 (VCAM1), VCAM1 (gene 7412)
Kind of test: BSK_4H_VCAM1: BioMAP Diversity Plus: 4H Assay for Vascular cell adhesion molecule 1 (VCAM1) Biomarker Activity (AID 2283033).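 As to outcome: cell-surface VCAM-1 protein measured by ELISA.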 The conditions noted are these: primary human endothelial cells (HUVEC); actives raise or lower the signal. Put shortly:
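VCAM-1 ELISA read 24 h after chemical dosing of HUVEC in the BioMAP 4H system, with gain or loss of signal fitted relative to DMSO. Parallel SRB staining (560 nm) checked overt cytotoxicity.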

Read-out in test [13]: Interferon-gamma inducible Protein 10 (IP10), CXCL10 (gene 3627)
The test can be described thus: BSK_BE3C_IP10: BioMAP Diversity Plus: BE3C Assay for Interferon-gamma inducible Protein 10 (IP10) Biomarker Activity (AID 2283034). The conditions noted are these: primary human bronchial epithelial cells; actives raise or lower the signal. Put shortly: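 IP-10 quantified by ELISA in human primary bronchial epithelial cell cultures at 24 hours post-dosing. Gain or loss of signal fitted relative to DMSO; parallel SRB staining assessed overt cytotoxicity.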

Read-out in test [14]: Monokine induced gamma interferon (MIG), CXCL9 (gene 4283)
The test can be described thus: BSK_BE3C_MIG: BioMAP Diversity Plus: BE3C Assay for Monokine induced gamma interferon (MIG) Biomarker Activity (AID 2283035). The note with it: primary human bronchial epithelial cells; actives raise or lower the signal. Put shortly: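 Dose cells (human primary bronchial epithelial), incubate 24 h, quantify MIG by ELISA, then fit concentration–response in both directions relative to DMSO control.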

Read-out in test [15]: Transforming growth factor beta 1 (TGFb1), TGFB1 (gene 7040)
Kind of test: BSK_BE3C_TGFb1: BioMAP Diversity Plus: BE3C Assay for Transforming growth factor beta 1 (TGFb1) Biomarker Activity (AID 2283036;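 also: TGF-b1 protein level measured by ELISA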). The conditions noted are these: primary human bronchial epithelial cells; actives raise or lower the signal. Put shortly: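 ELISA readout of TGF-b1 from human lung bronchial epithelial primary cells, taken 24 h post-treatment. Gain or loss of signal fitted relative to DMSO baseline, with parallel SRB staining for overt cytotoxicity.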

Read-out in test [16]: Plasminogen activator inhibitor-1 (PAI1), SERPINE1 (gene 5054)
Kind of test: BSK_BE3C_PAI1: BioMAP Diversity Plus: BE3C Assay for Plasminogen activator inhibitor-1 (PAI1) Biomarker Activity (AID 2283037). The note with it: primary human bronchial epithelial cells; actives raise or lower the signal. Put shortly:
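PAI-1 was measured by ELISA in human primary bronchial epithelial cultures 24 h after chemical dosing, with cytotoxicity checked by SRB total-protein staining in parallel cultures. Activity was fitted in both directions relative to DMSO.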

Read-out in test [17]: urokinase plasminogen activator (uPA), PLAU (gene 5328)
The test can be described thus: BSK_BE3C_uPA: BioMAP Diversity Plus: BE3C Assay for urokinase plasminogen activator (uPA) Biomarker Activity (AID 2283038).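 Also: uPA protein level quantified by ELISA in cell cultures; uPA read one day after compound addition.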 The conditions noted are these: primary human bronchial epithelial cells; actives raise or lower the signal. Put shortly: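 ELISA read-out of uPA in human lung primary bronchial epithelial cultures, 24 h post-dosing. Gain or loss of signal fitted bidirectionally relative to DMSO baseline; cytotoxicity checked in parallel cultures via SRB total protein stain.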

Read-out in test [18]: Urokinase-type plasminogen activator receptor (uPAR), PLAUR (gene 5329)
Kind of test: BSK_BE3C_uPAR: BioMAP Diversity Plus: BE3C Assay for Urokinase-type plasminogen activator receptor (uPAR) Biomarker Activity (AID 2283039).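 Also: cells exposed to compound for one day before measurement.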 The note with it: primary human bronchial epithelial cells; actives raise or lower the signal. Put shortly:
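uPAR levels were measured by ELISA after 24 h compound treatment of primary human bronchial epithelial cells, fitted in both directions relative to DMSO. Parallel SRB staining served as the cytotoxicity read-out.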

Read-out in test [19]: Interleukin-6 (IL6), IL6 (gene 3569)
The test can be described thus: BSK_CASM3C_IL6: BioMAP Diversity Plus: CASM3C Assay for Interleukin-6 (IL6) Biomarker Activity for (AID 2283040). The conditions noted are these: primary human coronary artery smooth muscle cells; actives raise or lower the signal.

Read-out in test [20]: Tissue plasminogen activator (tPA), PLAT (gene 5327)
Kind of test: BSK_BE3C_tPA: BioMAP Diversity Plus: BE3C Assay for Tissue plasminogen activator (tPA) Biomarker Activity (AID 2283041).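 As to outcome: tPA level quantified by ELISA one day after compound addition.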 The note with it: primary human bronchial epithelial cells; actives raise or lower the signal. Put shortly: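 tPA measured by ELISA 24 h after dosing human primary bronchial epithelial cells (BE3C system). Changes in either direction were fitted against DMSO. Parallel cultures were stained with SRB to flag overt cytotoxicity.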

Results filed as inconclusive are left out. The source made the active and inactive calls. The calls were made as follows, unless noted: active = hit-call score of the fitted dose curve at least 0.9, where 1 is the maximum; inactive = score below 0.9.

human Vitamin D Receptor (VDR), VDR (gene 7421), sequence (P11473 whole entry, looked up, the tested form may be a part): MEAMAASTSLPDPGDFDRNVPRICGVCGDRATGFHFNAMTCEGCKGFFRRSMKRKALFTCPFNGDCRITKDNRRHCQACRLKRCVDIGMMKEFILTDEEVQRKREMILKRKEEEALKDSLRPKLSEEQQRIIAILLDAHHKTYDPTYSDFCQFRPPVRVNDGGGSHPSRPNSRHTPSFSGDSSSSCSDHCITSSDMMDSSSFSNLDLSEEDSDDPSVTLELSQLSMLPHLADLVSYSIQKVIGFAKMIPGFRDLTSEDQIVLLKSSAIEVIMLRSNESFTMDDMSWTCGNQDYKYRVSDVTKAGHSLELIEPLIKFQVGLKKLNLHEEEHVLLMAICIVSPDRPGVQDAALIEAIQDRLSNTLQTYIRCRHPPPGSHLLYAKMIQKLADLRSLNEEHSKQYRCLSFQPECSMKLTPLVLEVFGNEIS

Turning to `CC1(C)C(=O)N(Br)C(=O)N1Br`, the compound was classed as inactive in [1], in test [2], in [3], in [4], in test [5] and in [6]. Further, the outcome in [7], in test [8], in test [9], in [10], in test [11] and in test [12] was inactive. Also, the result in test [13], in test [14], in test [15], in [16], in test [17] and in test [18] was inactive. In addition, the outcome in test [19] and in [20] was inactive.

Usually AC50 stands for the midpoint of the concentration-response curve, whichever way the signal moves. Consider `O=c1n(CC2CO2)c(=O)n(CC2CO2)c(=O)n1CC1CO1` (configuration not stated), for which the compound was called inactive in [1], in [3], in [7], in test [8], in [9] and in test [10]. Also, the result in test [13], in [14], in test [15], in [16], in test [17] and in [18] was inactive. Also, in test [19], the outcome was inactive. Besides, the AC50 in [2] is 17.5 µM (active); in [4], 39 µM (active); in test [5] it was 11.8 µM (active); in [6], 15.1 µM (active); in test [11] it was 34.7 µM (active); in [12], 23.4 µM (active).

For the compound `CC(C)=CCC/C(C)=C\CO`, the compound was classed as inactive in [1], in test [2], in test [3], in test [4], in [5] and in [6]. Also, the result in [7], in [8], in [9], in test [10], in [11] and in [12] was inactive. The result in [13], in test [14], in [15], in test [16], in test [17] and in test [18] was inactive. Also, the outcome in test [19] was inactive.

For `CCOCCOCCOCCO`, the result in test [1], in [2], in test [3], in test [4], in test [5] and in [7] was inactive. The result in [8], in [9], in test [10], in test [11], in [12] and in test [13] was inactive. For the same compound, the result in test [14], in test [15], in [16], in test [17], in test [18] and in test [19] was inactive. Also, the result in test [20] was inactive.

As to `CCOC(=O)CC(CC(=O)OCC)(OC(C)=O)C(=O)OCC`, the outcome in test [1], in test [2], in test [3], in test [4], in [5] and in [7] was inactive. Besides, the result in test [8], in [9], in [10], in test [11], in [12] and in [13] was inactive. Moreover, the result in [14], in [15], in test [16], in test [17], in [18] and in test [19] was inactive.

Turning to `CC(C)c1cccc(C(C)C)c1N1C(=O)c2ccc(O)cc2C1=O`, the compound was called inactive in [1], in [3], in [7], in test [8], in test [17] and in [19]. The AC50 in test [2] was 17.3 µM (active); in [4], 5.57 µM (active); in [5], 8.54 µM (active); in [9], 14.6 µM (active); in test [10], 20 µM (active); in test [11], 14 µM (active). Further, the AC50 in [12] is 29.4 µM (active); in test [13] it was 19.5 µM (active); in test [14], 26.3 µM (active); in test [16] it was 9.07 µM (active); in test [20], 27.2 µM (active).
